Compound activity as filed in PubChem.
This is a sample that favours compounds with a hit; in the whole collection about 3.1% have one here.
BoNT-A LC inh2: blocks Botulinum neurotoxin A light chain protease. multiplex microsphere protease substrate cleavage, flow cytometry. inhibition, % at 10 µM. hit rate 0.17% among 360,000; in the data active = inhibition above about 30%; inconclusive = no clear call, values can overlap the other calls; note: plate controls were buffer without enzyme for full effect and enzyme alone for no effect
SSB-PriA inh: blocks PriA binding to SSB C-terminal tail. inhibition, % at 33 µM. AlphaScreen SSBct-PriA binding, biotinylated peptide. hit rate 0.6% among 430,000. AID 1272365; in the data active = inhibition mostly above about 37%, no sharp cut-off; inactive = mostly below about 20%;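 note: plate controls were negative control peptide for no effect and reference peptide for full effect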
Autofluor counter: counter-screen for toxin protease inhibitors: compound fluorescence | compound autofluorescence counterscreen, microsphere flow cytometry; hits give high values | fluorescence intensity (no concentration beside the values) | hit rate 3.1% among 360,000 | AID 624483; in the data active = fluorescence intensity above about 16000; inconclusive = no clear call, values can overlap the other calls
BoNT F protease: BoNT F light chain protease inhibition; Multiplex microsphere protease cleavage assay, flow cytometry; inhibition, % at 10 µM; hit rate 0.22% among 360,000; AID 588497; in the data active = inhibition above about 35%, passing the limit was not always enough; inconclusive = no clear call, values can overlap the other calls; note: plate controls were buffer without enzyme for full effect and enzyme alone for no effect
Anthrax LF inh2: anthrax lethal factor protease inhibition; hit rate 0.12% among 360,000; AID 588501; multiplex microsphere protease cleavage assay, LF; inhibition, % at 10 µM; P15917; in the data active = inhibition above about 30%; inconclusive = no clear call, values can overlap the other calls; note: plate controls were buffer without enzyme for full effect and enzyme alone for no effect
Target sequence (P15917 whole entry, looked up): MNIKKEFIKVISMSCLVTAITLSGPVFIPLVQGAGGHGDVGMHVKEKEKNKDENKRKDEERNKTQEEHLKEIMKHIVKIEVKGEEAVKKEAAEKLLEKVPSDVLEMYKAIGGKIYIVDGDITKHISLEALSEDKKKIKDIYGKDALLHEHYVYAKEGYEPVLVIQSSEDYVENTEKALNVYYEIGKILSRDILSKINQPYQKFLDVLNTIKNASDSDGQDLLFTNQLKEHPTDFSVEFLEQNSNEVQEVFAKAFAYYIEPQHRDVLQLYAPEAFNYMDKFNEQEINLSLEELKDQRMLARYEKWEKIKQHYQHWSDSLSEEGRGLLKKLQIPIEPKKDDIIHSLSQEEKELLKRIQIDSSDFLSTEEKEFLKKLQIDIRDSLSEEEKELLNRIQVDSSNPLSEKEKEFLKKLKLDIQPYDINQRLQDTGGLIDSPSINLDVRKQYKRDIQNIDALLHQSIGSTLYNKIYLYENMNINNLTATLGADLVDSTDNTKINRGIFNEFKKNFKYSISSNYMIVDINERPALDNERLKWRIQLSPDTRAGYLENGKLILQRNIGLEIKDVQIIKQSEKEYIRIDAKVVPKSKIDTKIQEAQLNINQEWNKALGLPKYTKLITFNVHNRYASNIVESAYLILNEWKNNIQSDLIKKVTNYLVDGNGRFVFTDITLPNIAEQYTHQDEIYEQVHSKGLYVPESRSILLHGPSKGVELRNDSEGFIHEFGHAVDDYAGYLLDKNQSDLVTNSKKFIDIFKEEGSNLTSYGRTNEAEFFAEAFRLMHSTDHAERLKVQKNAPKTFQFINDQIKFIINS
BoNT-A LC CP1: inhibitors of Botulinum neurotoxin A light chain protease | hit rate 3% among 720 | inhibition, % at 10 µM | multiplex microsphere protease assay, flow cytometry | AID 602139 | shares compounds with BoNT F protease; in the data active = inhibition above about 32%
BoNT-F LC CP1: BoNT/F light chain protease inhibition | shares compounds with BoNT F protease | multiplex microsphere protease cleavage assay, flow cytometry | inhibition, % at 10 µM | 720 tested, under 10 active
Anthrax LF CP1: blocks anthrax lethal factor protease; shares compounds with BoNT F protease; multiplex microsphere protease cleavage assay, LF; inhibition, % at 10 µM; 720 tested, under 10 active; AID 602142
Starred values were filed as active, the others as inactive; ? = inconclusive; . = no result given. Unless noted, the rule behind the calls is not given here.

SMILES | BoNT-A LC inh2 | SSB-PriA inh | Autofluor counter | BoNT F protease | Anthrax LF inh2 | BoNT-A LC CP1 | BoNT-F LC CP1 | Anthrax LF CP1
COC(=O)C(Cc1ccccc1)NC(=O)c1cccc(S(=O)(=O)N(C)C)c1 (stereo unspecified) | 7.1 | -4.5 | 4261 | 36.8* | -1.6 | -0.5 | -1.1 | -1.7
CC(=O)Nc1cccc(-c2nnc(SCC(=O)N3CCCCC3)n2C)c1 | -1.9 | -20.9 | 24749* | -3.2 | -0.2 | . | . | .
c1ccc(-c2ncc3ccccn23)cc1 | 1.5 | -10.4 | 5898 | -1.6 | -1.1 | 0.1 | -6.6 | 1.3
CCn1c2ccccc2c2cc(NC(=O)c3ccc(Br)o3)ccc21 | 76.7* | -4.3 | 4789 | 10.4 | 43.3* | 4.8 | -9.8 | -2.1
COc1ccc2c(c1)SC1=N[C@](c3ccc(C)cc3)(C(F)(F)F)NC(=O)N12 | . | -6.0 | . | . | . | . | . | .
COc1cc(S(=O)(=O)Nc2ccccc2C(=O)O)ccc1Br | . | 5.0 | . | . | . | . | . | .
CCn1c(SCc2ccccc2)nnc1C1CCN(S(=O)(=O)c2ccc(OC)cc2)CC1 | 0.4 | -17.2 | 3835 | 34.7* | -1.3 | -1.4 | -4.1 | 3.2
Cc1c(NC(=O)CC(=O)Nc2c(C)n(C)n(-c3ccccc3)c2=O)c(=O)n(-c2ccccc2)n1C | 0.7 | -21.1 | 7785 | 0.1 | 1.3 | . | . | .
O=S(=O)(c1ccccc1F)N1CCc2ccccc2C1 | 0.0 | 7.3 | 3906 | ? | 33.9* | -1.0 | -1.6 | -2.1
Cc1cc(C)n(-c2nnc(NC34CC5CC(CC(C5)C3)C4)nn2)n1 | 51.7* | 0.3 | 2849 | 10.6 | 20.0 | 15.7 | -5.5 | 21.0
Cn1c(=O)[nH]c(=O)c2[nH]c(Br)nc21 | . | 3.0 | . | . | . | . | . | .
COc1cccc(CNC(=O)C(CCSC)NS(=O)(=O)c2ccc3c(c2)oc(=O)n3C)c1 (stereo unspecified) | 0.7 | -2.3 | 4362 | 37.0* | -3.1 | -0.1 | -0.1 | -6.6
Clc1cccc(OCc2nc(-c3ccncc3)no2)c1 | 4.4 | -3.3 | 2544 | 44.2* | -2.3 | 0.6 | -4.7 | 0.9
CCOC(=O)c1sc(NC(=O)Cc2ccc(SC)cc2)nc1-c1ccccc1 | . | 0.0 | . | . | . | . | . | .
COc1ccc(CCNC(=O)c2nn(-c3ccc(F)cc3)c(=O)cc2OC)cc1OC | . | -7.0 | . | . | . | . | . | .
CC(=O)Nc1ccc(C(=O)NCCNC(=O)c2cccc(Cl)c2)cc1 | . | -4.0 | . | . | . | . | . | .
COc1cc2c(cc1OC)CN(S(=O)(=O)c1ccccc1F)CC2 | 1.2 | -4.2 | 4056 | 3.0 | 7.5 | . | . | .
CC1(C)C(=O)Nc2ccccc2N1C(=O)COC(=O)C1CCCCC1 | 1.2 | 7.5 | 2731 | -4.1 | 2.6 | . | . | .
O=C(CSC1=NS(=O)(=O)c2ccccc2N1)Nc1cccc2ccccc12 | . | -3.0 | . | . | . | . | . | .
CCn1c(=O)c(C(=O)Nc2cccnc2)c(O)c2ccccc21 | 4.6 | -18.5 | 6137 | 40.5* | 4.5 | -1.7 | -3.4 | 1.2
Cc1ccc2cccc(OCc3ccc(Br)cc3)c2n1 | 0.0 | -9.6 | 3567 | 39.2* | -5.6 | -0.1 | -8.3 | 3.6
COc1c(OC(C)=O)ccc(/C=C/c2ccc3cccc(OC)c3n2)c1[N+](=O)[O-] | 3.6 | 19.0 | 1996 | 30.0 | 0.0 | . | . | .
Cc1nnc(SCC(=O)Nc2ccc(N3CCOCC3)cc2)o1 | 1.1 | -4.6 | 3798 | 42.4* | 0.5 | -0.8 | -2.0 | 1.6
O=C(NCCc1ccsc1)C(=O)Nc1ccccc1Cl | . | -8.0 | . | . | . | . | . | .
C=CCc1ccc(OCCOc2cccc3ccc(C)nc23)c(OC)c1 | 45.8* | -19.8 | 9218 | 53.4* | -7.6 | -2.2 | -2.9 | -2.8
SMILES | BoNT-A LC inh2 | SSB-PriA inh | Autofluor counter | BoNT F protease | Anthrax LF inh2 | BoNT-A LC CP1 | BoNT-F LC CP1 | Anthrax LF CP1
O=C(C1CCN(c2cc(C3CC3)ncn2)CC1)N1CCc2ccccc21 | . | -12.0 | . | . | . | . | . | .
Clc1ccccc1-c1nnc2n1CCCCC2 | -10.4 | -10.1 | 3259 | -16.8 | 36.6* | 0.3 | 4.7 | 1.5
Cn1c(=O)c2cc3ccccc3nc2n(C)c1=O | -1.3 | -10.0 | 4208 | ? | 29.5* | 0.2 | -0.8 | 2.0
CCn1c(SCC(=O)Nc2nc(C)cs2)nnc1-c1cccnc1 | 4.9 | -7.8 | 17501* | 4.3 | -8.7 | . | . | .
O=C(CCc1ccc(C(F)(F)F)cc1)N1CC(n2ccnn2)C1 | . | -21.0 | . | . | . | . | . | .
Cc1cccc2cc3c(N)c(C(=O)N4CCc5ccccc54)sc3nc12 | 13.2 | 20.1 | 3244 | 3.1 | 3.9 | 3.4 | 3.0 | 0.7
CCc1nc2cc(Cl)c(Cl)cc2[nH]1 | ? | -7.4 | 23720* | 1.3 | -0.8 | . | . | .
CN(c1cccc(F)c1)c1cc2c(c3c1ccn3C)C1CCC2C1 (stereo unspecified) | -0.9 | . | 4440 | -5.3 | -15.9 | . | . | .
Cc1cc(OC2CCN(C(=O)CCNS(=O)(=O)c3ccccc3F)CC2)cc(=O)o1 | . | -13.0 | . | . | . | . | . | .
Cc1cc(C)c2cc3c(N)c(C(=O)N4CCOCC4)sc3nc2c1 | 7.9 | -4.0 | 2728 | 3.8 | 2.8 | 1.0 | 1.9 | -6.2
Cc1cc(NC(=O)Cc2ccccc2)c2ccccc2n1 | 0.0 | -1.2 | 4658 | -3.9 | 2.3 | . | . | .
O=C1C2C3C=CC(C3=C3CCCCC3)C2C(=O)N1c1ccccc1 (stereo unspecified) | 0.2 | -11.9 | 2869 | -3.8 | 1.9 | . | . | .
COC(=O)C1=C(c2cc3ccccc3o2)C[C@@H]2CC[C@H]1N2C | -0.3 | -4.8 | 4201 | -2.2 | -9.3 | . | . | .
CN(C)C(Cc1ccc(C#N)cc1)C(=O)c1ccccc1 (stereo unspecified) | -0.2 | -9.1 | 8023 | -3.6 | -2.4 | . | . | .
Cc1cc(C)n2nc(-c3cnn(C)c3C(F)(F)F)cc2n1 | ? | -23.2 | 19076* | 2.7 | -7.2 | . | . | .
CN(Cc1ccccc1)c1nc2c(c(=O)[nH]c(=O)n2C)n1CCCc1ccccc1 | 1.0 | 8.7 | 10168 | -7.8 | -0.1 | . | . | .
CCn1c(SCC(=O)Nc2ccc(C)cc2)nc(O)cc1=O | 3.1 | -5.8 | 3877 | 42.3* | 9.5 | -0.3 | 5.8 | 6.3
Cc1ccc(C)c2nc3sc(C(=O)N4CCOCC4)c(N)c3cc12 | 5.2 | -7.9 | 2399 | 0.8 | -0.9 | 1.6 | -1.8 | -0.4
O=C(COc1ccc(Cl)cc1)NCc1nnc(SCC(=O)Nc2nc3ccccc3s2)n1-c1cccc(C(F)(F)F)c1 | . | -36.0 | . | . | . | . | . | .
O=C(Nc1nc(-c2ccccn2)cs1)c1ccc(Cl)c(S(=O)(=O)N2CCCC2)c1 | . | 60.7 | . | . | . | . | . | .
COc1cccc(C(=O)Cn2c(N3CCCCC3)nc3c2c(=O)n(C)c(=O)n3C)c1 | 2.9 | -8.2 | 15156 | 2.6 | -2.8 | . | . | .
COC(=O)c1ccsc1NC(=O)c1cc(N2CCCCC2)ncn1 | . | -18.0 | . | . | . | . | . | .
COC(=O)CSc1nc(N)c2c3c(sc2n1)C(c1ccccc1)SC(c1ccccc1)C3 (stereo unspecified) | 30.3* | -0.3 | 2397 | 1.1 | 7.1 | 2.4 | 2.1 | -2.9
COc1ccc(-c2c(C#N)c(N)nc3sc(C(=O)c4ccccc4)c(N)c23)cc1 | 44.4* | -10.6 | 2561 | 7.4 | 18.5 | 7.5 | -3.0 | 5.2
c1ccc2c(c1)NC1(CCCCCC1)n1c-2nc2ccccc21 | . | 5.8 | . | . | . | . | . | .
Cc1ccc(OCC(=O)Nc2ccc3c(c2)OCO3)c(C)c1 | 0.2 | -9.3 | 3991 | -0.9 | -2.7 | . | . | .
CCOC(=O)Cn1nc(-c2ccccc2)c2cnc3ccc(C(=O)OCC)cc3c21 | . | 2.0 | . | . | . | . | . | .
CCCN1CCN(C(=O)Nc2cccc(C(F)(F)F)c2)CC1 | -0.8 | -16.6 | 1894 | -0.8 | 1.1 | . | . | .
